Data published in PubChem BioAssay (NCATS).
Results filed as inconclusive are left out. Calls of active or inactive are those of the source. The call rests on the fitted dose curve; in most records, active means well fitted inhibition curve with a large enough effect; inconclusive means small, poorly fitted or top-dose-only effect; inactive means flat fitted curve, though single readings scatter.

system: MKL-2; test: qHTS assay to identify novel small-molecules to repurpose for Merkel cell carcinoma treatment (AID 1296009); conditions: MCC and control cell lines, CellTiter-Glo viability, 72 h; series mostly up to 46 µM; activity change, negative = cytotoxicity: at the top concentration; further: nearly all actives have a fitted effect of over 60% in size
Procedure, shortened: (§1)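 After compound transfer in DMSO, plates were kept 72 hr at 37 degree celsius. Luminescent ATP signal from CellTiter-Glo served as viability measure, normalized against DMSO and no-cell controls.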
On the % scale 0 is the no-effect control and ±100 the full control effect; potency means the concentration at half of the fitted maximal effect.

Compound | Potency | activity change, negative = cytotoxicity | outcome
Cc1c(C(=O)c2cccc3ccccc23)c2cccc3c2n1[C@H](CN1CCOCC1)CO3 | 23500 nM (active) | – | –
CC(=O)Nc1ccc(OC[C@](C)(O)C(=O)Nc2ccc([N+](=O)[O-])c(C(F)(F)F)c2)cc1 | – | -7.34% (inactive) | –
CCCCCCCCCC(CC)c1ccc(S(=O)(=O)O)cc1 (configuration not stated) | – | 5.6% [at 92.7 µM] (inactive) | –
Nc1ccc(Sc2ccc(N)cc2)cc1 | – | -14.3% [at 92.7 µM] (inactive) | –
CC(O)CN1CCN(CC(=O)[O-])CCN(CC(=O)[O-])CCN(CC(=O)[O-])CC1.[Gd+3] (configuration not stated) | – | 22.1% (inactive) | –
O=C(O)COc1nc(Cl)c(Cl)cc1Cl | – | 0.365% [at 92.7 µM] (inactive) | –
CO/C=C(/C(=O)OC)c1ccccc1Oc1cc(Oc2ccccc2C#N)ncn1 | 13700 nM (active) | – | –
CS(=O)(=O)c1ccc(C(=O)C2C(=O)CCCC2=O)c([N+](=O)[O-])c1 | – | 11% [at 92.7 µM] (inactive) | –
CCOP(=O)(NC(C)C)Oc1ccc(SC)c(C)c1 (configuration not stated) | – | -5.19% [at 92.7 µM] (inactive) | –
COC1=C[C@@H]2[C@@H]3Cc4ccc(OC)c(O)c4[C@]2(CCN3C)CC1=O | – | -8.61% (inactive) | –
Cc1c(N)nc([C@H](CC(N)=O)NC[C@@H](N)C(N)=O)nc1C(=O)N[C@H](C(=O)N[C@@H](C)[C@H](O)[C@@H](C)C(=O)N[C@@H](C(=O)NCCc1nc(-c2nc(C(=O)NCCC[S+](C)C)cs2)cs1)[C@@H](C)O)C(O[C@H]1O[C@H](CO)[C@H](O)[C@@H](O)[C@@H]1O[C@H]1O[C@H](CO)[C@@H](O)[C@H](OC(N)=O)[C@H]1O)c1cnc[nH]1 (some centres not stated) | – | -28.9% (inactive) | –
O=C1C=CC[C@@H]2[C@H]3CCCN4CCC[C@@H](CN12)[C@@H]34 | – | -6.19% (inactive) | –
O=C(NCC1CCOCC1)c1cnc(Nc2ccc(Cl)cc2Cl)nc1C(F)(F)F | – | 9.38% (inactive) | –
CC(C)(O)C=CC(=O)[C@](C)(O)[C@H]1[C@H](O)C[C@]2(C)[C@@H]3CC=C4[C@@H](C=C(O)C(=O)C4(C)C)[C@]3(C)C(=O)C[C@@]12C | 37.2 nM (active) | – | –
C[C@@H]1[C@H](O)[C@@H](C)C=CC=CCCC=CC=CC=CC=C[C@H](O[C@H]2O[C@@H](C)[C@H](O)[C@@H](N)[C@@H]2O)CC2O[C@](O)(C[C@@H](O)[C@H](O)CC[C@@H](O)C[C@@H](O)C[C@@H](O)CC(=O)O[C@H]1C)C[C@H](O)[C@H]2C(=O)O | – | -7.33% (inactive) | –
COc1ccc(CC2NCCc3cc(OC)c(OC)cc32)cc1OC (configuration not stated) | – | -34.5% (inactive) | –

Compound | Potency | activity change, negative = cytotoxicity | outcome
C[C@H]1CCCC=CC2C[C@H](O)C[C@@H]2[C@H](O)C=CC(=O)O1 (some centres not stated) | – | -89.1% (inactive) | –
OCCCBr | – | 10.5% [at 92.7 µM] (inactive) | –
CC(=O)[O][Hg][c]1ccccc1 | 106 nM (active) | – | –
CCN(CC)C(=O)c1ccc(C2=CC3(CCNCC3)Oc3cccc(O)c32)cc1 | – | -5.91% (inactive) | –
CC[C@H]1C=CC=CC[C@@H](C)[C@H](O)[C@@](C)(O)C(=O)[C@@H](C)[C@H](O)[C@@H](C)C(=O)[C@@H](C)[C@H](O)[C@@H](C)C=CC(=O)O[C@@H]2[C@@H](C)[C@H](CC1)O[C@]1(CC[C@H](C)[C@H](C[C@@H](C)O)O1)[C@H]2C | 93.5 nM (active) | – | –
c1cc2c(cc1[C@H]1OC[C@H]3[C@H]1CO[C@H]3c1ccc3c(c1)OCO3)OCO2 | – | 3.49% (inactive) | –
O=[N+]([O-])c1ccc([As](=O)(O)O)cc1 | 8410 nM (active) | – | –
COCCOCCO | – | 10.1% [at 92.7 µM] (inactive) | –
CC(N[C@H]1C[C@H]1c1ccccc1)c1ccc2c(c1)OCCO2 (some centres not stated) | – | -12.4% (inactive) | –
CC(=O)OCC1=C(C(=O)O)N2C(=O)[C@@H](N)[C@@H]2SC1 | – | -30% (inactive) | –
COc1ccc2c(c[n+](C)c3c4cc5c(cc4ccc23)OCO5)c1OC | 743 nM (active) | – | –
Cc1nc(-c2ccc(-c3ccc(C(=O)N4CCc5cc6c(cc54)C4(CCN(C)CC4)CO6)cc3)c(C)c2)no1 | – | 6.25% (inactive) | –
O=C1CCC[C@@H]2[C@H]3CCCN4CCC[C@@H](CN12)[C@@H]34 | – | – | inactive
O=C1C(I)=CC(=C(c2cc(I)c(O)c(I)c2)c2ccccc2C(=O)O)C=C1I | – | -12.1% (inactive) | –
CC(C)(C)NC[C@H](O)c1ccc(O)cc1Cl | – | 2.9% (inactive) | –

system: NIH3T3; test: as above; conditions: MCC and control cell lines, CellTiter-Glo viability, 72 h; at 44.8 µM (top of the series) unless noted
Procedure, shortened: as §1

Compound | outcome
CC(=O)Nc1ccc(OC[C@](C)(O)C(=O)Nc2ccc([N+](=O)[O-])c(C(F)(F)F)c2)cc1 | inactive
CN1CCN(c2ccc([N+](=O)[O-])c3no[n+]([O-])c23)CC1 | inactive
COC1=C[C@@H]2[C@@H]3Cc4ccc(OC)c(O)c4[C@]2(CCN3C)CC1=O | inactive
O=C1C=CC[C@@H]2[C@H]3CCCN4CCC[C@@H](CN12)[C@@H]34 | inactive
CCN(CC)C(=O)c1ccc(C2=CC3(CCNCC3)Oc3cccc(O)c32)cc1 | inactive
c1cc2c(cc1[C@H]1OC[C@H]3[C@H]1CO[C@H]3c1ccc3c(c1)OCO3)OCO2 | inactive
O=[N+]([O-])c1ccc([As](=O)(O)O)cc1 | inactive
O=C1CCC[C@@H]2[C@H]3CCCN4CCC[C@@H](CN12)[C@@H]34 | inactive
O=C1C(I)=CC(=C(c2cc(I)c(O)c(I)c2)c2ccccc2C(=O)O)C=C1I | inactive

system: UISO; test: as above; conditions: MCC and control cell lines, CellTiter-Glo viability, 72 h; series mostly up to 46 µM; activity change, negative = cytotoxicity: at the top concentration
Procedure, shortened: as §1

Compound | activity change, negative = cytotoxicity | Potency
CC(=O)Nc1ccc(OC[C@](C)(O)C(=O)Nc2ccc([N+](=O)[O-])c(C(F)(F)F)c2)cc1 | -1.04% (inactive) | –
CCCCCCCCCC(CC)c1ccc(S(=O)(=O)O)cc1 (configuration not stated) | 13.9% [at 92.7 µM] (inactive) | –
Nc1ccc(Sc2ccc(N)cc2)cc1 | -13.3% [at 92.7 µM] (inactive) | –
CC(O)CN1CCN(CC(=O)[O-])CCN(CC(=O)[O-])CCN(CC(=O)[O-])CC1.[Gd+3] (configuration not stated) | 13.3% (inactive) | –
CN1CCN(c2ccc([N+](=O)[O-])c3no[n+]([O-])c23)CC1 | -14% (inactive) | –
O=C(O)COc1nc(Cl)c(Cl)cc1Cl | -16.3% [at 92.7 µM] (inactive) | –
CS(=O)(=O)c1ccc(C(=O)C2C(=O)CCCC2=O)c([N+](=O)[O-])c1 | 17.8% [at 92.7 µM] (inactive) | –
CCOP(=O)(NC(C)C)Oc1ccc(SC)c(C)c1 (configuration not stated) | -22.3% [at 92.7 µM] (inactive) | –
COC1=C[C@@H]2[C@@H]3Cc4ccc(OC)c(O)c4[C@]2(CCN3C)CC1=O | 10.8% (inactive) | –
O=C1C=CC[C@@H]2[C@H]3CCCN4CCC[C@@H](CN12)[C@@H]34 | -4.17% (inactive) | –
CC(O)=C(C#N)C(=O)Nc1cc(Br)ccc1Br | -4.65% (inactive) | –
O=C(NCC1CCOCC1)c1cnc(Nc2ccc(Cl)cc2Cl)nc1C(F)(F)F | -4.43% (inactive) | –
CC(C)(O)C=CC(=O)[C@](C)(O)[C@H]1[C@H](O)C[C@]2(C)[C@@H]3CC=C4[C@@H](C=C(O)C(=O)C4(C)C)[C@]3(C)C(=O)C[C@@]12C | – | 166 nM (active)
C=C1C[C@H]2[C@H]3CCC(=O)[C@@]3(C)CC[C@@H]2[C@@]2(C)C=CC(=O)C=C12 | -15.3% (inactive) | –
C[C@@H]1[C@H](O)[C@@H](C)C=CC=CCCC=CC=CC=CC=C[C@H](O[C@H]2O[C@@H](C)[C@H](O)[C@@H](N)[C@@H]2O)CC2O[C@](O)(C[C@@H](O)[C@H](O)CC[C@@H](O)C[C@@H](O)C[C@@H](O)CC(=O)O[C@H]1C)C[C@H](O)[C@H]2C(=O)O | 21.1% (inactive) | –
COc1ccc(CC2NCCc3cc(OC)c(OC)cc32)cc1OC (configuration not stated) | -3.15% (inactive) | –

Compound | activity change, negative = cytotoxicity | Potency
C[C@H]1CCCC=CC2C[C@H](O)C[C@@H]2[C@H](O)C=CC(=O)O1 (some centres not stated) | -105% (inactive) | –
OCCCBr | 30.7% [at 92.7 µM] (inactive) | –
CC(=O)[O][Hg][c]1ccccc1 | – | 841 nM (active)
CCN(CC)C(=O)c1ccc(C2=CC3(CCNCC3)Oc3cccc(O)c32)cc1 | 1.33% (inactive) | –
CC[C@H]1C=CC=CC[C@@H](C)[C@H](O)[C@@](C)(O)C(=O)[C@@H](C)[C@H](O)[C@@H](C)C(=O)[C@@H](C)[C@H](O)[C@@H](C)C=CC(=O)O[C@@H]2[C@@H](C)[C@H](CC1)O[C@]1(CC[C@H](C)[C@H](C[C@@H](C)O)O1)[C@H]2C | – | 1660 nM (active)
Cc1ccccc1-n1c(Cn2cnc3c(N)ncnc32)nc2cccc(C)c2c1=O | – | 3720 nM (active)
COc1ccc2c(c1)CN(C)CC2c1ccc(Cl)c(Cl)c1 (configuration not stated) | 6.98% (inactive) | –
c1cc2c(cc1[C@H]1OC[C@H]3[C@H]1CO[C@H]3c1ccc3c(c1)OCO3)OCO2 | -0.659% (inactive) | –
O=[N+]([O-])c1ccc([As](=O)(O)O)cc1 | 27.3% (inactive) | –
COCCOCCO | 11.6% [at 92.7 µM] (inactive) | –
CC(N[C@H]1C[C@H]1c1ccccc1)c1ccc2c(c1)OCCO2 (some centres not stated) | -4.11% (inactive) | –
CC(=O)OCC1=C(C(=O)O)N2C(=O)[C@@H](N)[C@@H]2SC1 | 4.7% (inactive) | –
Cc1nc(-c2ccc(-c3ccc(C(=O)N4CCc5cc6c(cc54)C4(CCN(C)CC4)CO6)cc3)c(C)c2)no1 | -2.34% (inactive) | –
O=C1CCC[C@@H]2[C@H]3CCCN4CCC[C@@H](CN12)[C@@H]34 | -0.544% (inactive) | –
O=C1C(I)=CC(=C(c2cc(I)c(O)c(I)c2)c2ccccc2C(=O)O)C=C1I | 2.12% (inactive) | –
CC(C)(C)NC[C@H](O)c1ccc(O)cc1Cl | 10.3% (inactive) | –
